According to PubChem BioAssay:

test system: Inhibin beta A chain (activin A); experiment: small molecules binding activin A – biochemical, small-molecule microarray, 635 nm fluorescence scan, primary screen (AID 1107); conditions: INHBA, higher = more signal;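 further: mouse activin A protein probed at 4.33 µg/mL on printed slides; score merges bound-protein fluorescence near 667 nm with spot signal-to-noise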

Row | SMILES | composite z-score
1 | CC(=CC1CCCCC1)[C@@H](NC(=O)c1cccnc1)c1ccc(-c2ccccc2)cc1 | 0.679
2 | C=C(CCCC)/C(=C/C[C@H](OC(C)=O)c1ccccc1OCCO)c1cnc2ccccc2c1 | 1.52
3 | O=C1OCCC=C[C@H]2OC34C=CCN(CCN5CCOCC5)C(=O)[C@H]3N(CCCCCO)C(=O)[C@@H]4C12 (stereo partly drawn) | -0.309
4 | COC(=O)[C@@]1(Cc2ccc(F)cc2)[C@H]2c3cc(C(=O)N(C)C)n(Cc4cc(C)n(C)n4)c3C[C@H]2CN1C(=O)c1ccccc1 | 0.609
5 | CCOc1ccc(N2C(=O)CSC2c2cccc([N+](=O)[O-])c2)cc1 (stereo not drawn) | -0.0762
6 | COc1cc(CO)cc(I)c1O[C@H]1C=C(C(=O)NCCO)C[C@@H](NC[C@@H]2CCCO2)[C@@H]1O | -0.0437
7 | CCCNC(=O)[C@@H]1c2ccccc2C(=O)N(Cc2ccccc2OC)[C@H]1c1ccc(CO)cc1 | -0.258
8 | COCCOC(=O)N1C(=O)[C@@]2(c3cc(C#CCCO)ccc31)[C@H](c1ccc(O)cc1)N1[C@H](c3ccccc3)[C@H](c3ccccc3)OC(=O)[C@H]1[C@@H]2C(=O)N1CCN(c2ncccn2)CC1 | 1.29
